In the library only some 0.52% were active in any assay of this set; here they are far more common.
Epigenetic reg: Quantitative High-Throughput Screen for Regulators of Epigenetic Control; AID 1865, 2009; hit rate 0.2% among 280,000; Potency, µM (titrated, usually from 53.9 µM), without a hit: at the highest dose GFP activation, usual class: activators; murine LDR cells, GFP reporter derepression, 30 h; further: % of control where 0% means no effect; nearly all actives have a fitted effect of over 60% in size
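Murine LDR cells bearing a silenced CMV-driven GFP reporter were exposed to compound for 30 h at 37 C. After PBS washes, GFP-positive cells (20-120 um objects) counted by laser-scanning microplate cytometry.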
Vif-A3G inh: qHTS for Inhibitors of Vif-A3G Interactions: qHTS; DNA dC->dU-editing enzyme APOBEC-3G (Homo sapiens), Q9HC16; HeLa A3G-eYFP + Vif (tagged APOBEC3G with the HIV-1 protein that degrades it), YFP fluorescence, overnight; Potency, µM (doses to about 46.1 µM), for inactives: at the top dose activity, negative = active, most hits filed as inhibitors; hit rate 0.076% among 410,000; further: on the % scale 0 is the no-effect control and ±100 the full control effect; nearly all actives have a fitted effect of over 60% in size
Target sequence (Q9HC16 whole entry, looked up): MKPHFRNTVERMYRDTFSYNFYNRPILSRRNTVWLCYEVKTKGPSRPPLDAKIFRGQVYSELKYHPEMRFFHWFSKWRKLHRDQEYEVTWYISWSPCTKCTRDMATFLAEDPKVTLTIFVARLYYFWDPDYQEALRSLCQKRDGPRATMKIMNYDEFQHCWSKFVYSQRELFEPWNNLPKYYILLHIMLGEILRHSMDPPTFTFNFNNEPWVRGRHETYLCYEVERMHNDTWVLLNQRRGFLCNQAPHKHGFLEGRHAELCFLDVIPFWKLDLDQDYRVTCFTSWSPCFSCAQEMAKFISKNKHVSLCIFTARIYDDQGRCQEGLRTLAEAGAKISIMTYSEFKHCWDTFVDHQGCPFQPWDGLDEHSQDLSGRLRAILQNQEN
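Read-out is eYFP fluorescence (Ex 488/Em 500-530) from Vif-expressing HeLa A3G-eYFP cells; more signal means A3G escaped Vif-mediated degradation. Cells plated overnight, compound pinned in, incubated overnight at 37 deg C.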
PINK1 modulator: A Quantitative High throughput Screen to Identify Chemical Modulators of PINK1 Expression; PINK1 immunofluorescence, high-content cytometry, 24 h; Potency, µM (titrated, usually from 76.6 µM), without a hit: top-dose activation (PINK1 increase), usual class: activators; hit rate 0.2% among 410,000; active means well fitted activation curve with a large enough effect; inconclusive means small, poorly fitted or top-dose-only effect; cell line not stated here; further: % of control where 0% means no effect; nearly all actives have a fitted effect of over 65% in size
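Decision-based qHTS: stable cells, 24 h exposure to five compound concentrations, CCCP as control. Fixed cells stained for PINK1 plus nuclear, mitochondrial and cell markers, cytometer read.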
Vif-APOBEC3F blk: qHTS for Inhibitors of Vif-A3F Interactions: qHTS; Potency, µM (top dose mostly 46.1 µM), for inactives: at the top dose activity, negative = active; hit rate 0.2% among 390,000; HeLa A3F-eYFP + Vif (tagged APOBEC3F with the HIV-1 protein that degrades it), YFP fluorescence increase; further: % of control where 0% means no effect; nearly all actives have a fitted effect of over 65% in size
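Fluorescence increase (Ex 488/Em 500-530) after overnight compound treatment at 37 deg C flags inhibition of Vif-driven A3F-eYFP loss in stable HeLa A3F-eYFP/Vif cells seeded overnight beforehand.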
Active calls of the source: *; i = inactive; ? = inconclusive; · = no result shown. Unless noted, the call rests on the fitted dose curve; in most records, active means well fitted curve in the direction sought with a large enough effect; inconclusive means small, poorly fitted or top-dose-only effect, or another doubt; inactive means no such curve, though single readings can be large; an effect the other way counts as inactive or inconclusive. Potency means the concentration at half of the fitted maximal effect.

SMILES	Epigenetic reg	Vif-A3G inh	PINK1 modulator	Vif-APOBEC3F blk
O=C1NC(=O)N(c2ccc3c(c2)OCO3)C(=O)/C1=C\c1ccc(N2CCCCC2)o1	3.1%	-14.8%	0.0%	4.47µM*
Cc1ccccc1N1C(=O)NC(=O)/C(=C/c2ccc(N3CCOCC3)o2)C1=O	-0.8%	-21.6%	2.8%	?
CCS(=O)(=O)N1N=C(c2cccc(NS(C)(=O)=O)c2)CC1c1ccccc1 (stereo not given)	?	10µM*	25.3%	10µM*
CC(=O)O.CC(=O)O.[Cd]	?	·	0.0%	·
CCN(CCNc1ccc([N+](=O)[O-])c2cccnc12)S(=O)(=O)c1ccccc1	?	-7.2%	39.8µM*	?
c1ccc2c(c1)[nH]c1cnccc12	-4.2%	2.5%	-0.2%	1.9%
CCOc1ccc(-c2cc(C(=O)N3CCN(c4cccc(C(F)(F)F)c4)CC3)c3ccccc3n2)cc1	4.8%	?	9.4%	-4.6%
CN1C(=O)C(=Cc2ccc(N3CCCCCC3)o2)C(=O)N(C)C1=S	2.1%	?	9.4%	i
CN(C)c1ccc(N=Cc2c(O)n(CCC3=CCCCC3)c(=O)[nH]c2=O)cc1	?	-0.2%	?	?
CC(C)c1ccc(N2C(=O)NC(=O)/C(=C/C=C/c3ccco3)C2=O)cc1	0.9%	8.91µM*	-1.5%	?
CCN(CCNc1ccc([N+](=O)[O-])c2cccnc12)S(=O)(=O)c1ccc(Cl)cc1	?	1.1%	-2.4%	3.8%
CN1C(=O)C(=Cc2ccc(N3CCOCC3)o2)C(=O)N(C)C1=O	-1.9%	-9.6%	-0.5%	11.2µM*
Cc1ccc(-n2c(O)c(C=Nc3ccccc3N)c(=O)[nH]c2=O)cc1C	-1.6%	-6.5%	2.0%	3.7%
CCCCn1c(O)c(C(=O)/C=C/c2c[nH]c3ccccc23)c(=O)[nH]c1=O	?	3.16µM*	-1.5%	-339.4%
COc1cccc2c1C(=O)c1c(O)c3c(c(O)c1C2=O)CC(O)(C(C)=NO)CC3OC1CC(N)C(O)C(C)O1 (stereo not given)	·	1.8%	-1.7%	-25.7%
Cc1cccc(-n2c(O)c(/C=C/C=Nc3ccccc3)c(=O)[nH]c2=O)c1	8.3%	5.2%	6.8%	10µM*
CC[C@]1(O)CC(O[C@@H]2CC(N(C)C)C(O)C(C)O2)c2c(cc3c(c2O)C(=O)c2c(O)cccc2C3=O)C1C(=O)OC (stereo not given in full)	6.31µM*	·	·	·
COc1ccccc1-n1c(/C=C/c2ccccc2)nc2ccccc2c1=O	-2.2%	-6.4%	2.1%	-0.1%
Cc1cccc(NC(=O)c2cc3c(=O)n4ccccc4nc3n2C)c1C	2.5%	?	13.6%	5.6%
Cc1c(C=O)c2ccccc2n1Cc1ccccc1	·	-6.8%	0.7%	-10.2%
CCN(CC(=O)Nc1ccccc1C(F)(F)F)C(=O)CCSc1ccc(F)cc1	·	-1.8%	0.8%	?
Cc1ccccc1-n1c(O)c(/C=C/C=Nc2ccccc2)c(=O)[nH]c1=O	3.9%	0.5%	8.6%	20µM*
Cc1cccc(-n2c(/C=C/c3c(C)[nH]c4ccccc34)nc3ccccc3c2=O)c1	3.98µM*	-10.1%	26.5%	10µM*
c1cncc(CNc2cc(-c3ccc4c(c3)OCO4)ncn2)c1	?	·	2.2%	·
Cc1cccc(-n2c(/C=C/c3ccc([N+](=O)[O-])o3)nc3ccccc3c2=O)c1	0.0%	?	9.6%	8.91µM*
SMILES	Epigenetic reg	Vif-A3G inh	PINK1 modulator	Vif-APOBEC3F blk
Cc1cc(N(CCCl)CCCl)ccc1C=Cc1ccncn1	·	?	4.0%	25.1µM*
O=c1cc(C(F)(F)F)c2cc3c4c(c2o1)CCCN4CCC3	7.08µM*	1.4%	-1.3%	?
COC(=O)c1c(-c2ccc(Cl)cc2)noc1N1CCN(c2ccc(C(C)=O)cc2)CC1	?	-1.1%	3.1%	-6.1%
Cc1c(P(=S)(c2ccccc2)c2ccccc2)[n+]2ccccc2n1CCc1ccccc1	·	-17.4%	25.1µM*	·
COc1ccc(OC)c(N=Cc2c(O)n(Cc3ccccc3)c(=S)[nH]c2=O)c1	?	-17.7%	35.5µM*	?
Cc1ccc(CNC(=O)c2ccccc2NC(=O)c2nsc3ccccc23)cc1	3.2%	-7.5%	17.4%	12.6µM*
CCOc1ccc(CCNC(=O)c2ccc(-n3c(C)cc4c3CCCC4)cc2)cc1OCC	?	-0.5%	1.7%	?
COc1ccc(/C=C2\Oc3cc(OC(=O)N4CCOCC4)ccc3C2=O)c(OC)c1	-3.1%	?	?	25.1µM*

Bioassay records (PubChem)
